Among the data in PMC7819943, “Rice protein-binding microarrays: a tool to detect cis-acting elements near promoter regions in rice” are binding signal values, retold here.

The full ranking holds about 68,000 sequences; the median of “fluorescence intensity (a.u.)” is about 9,100, and the highest 2% start at about 16,000. Only a selection was taken, and the highest values are over-represented in it overall.

Sequence of OsWRKY34 (Q0JBA9 entry or part of it): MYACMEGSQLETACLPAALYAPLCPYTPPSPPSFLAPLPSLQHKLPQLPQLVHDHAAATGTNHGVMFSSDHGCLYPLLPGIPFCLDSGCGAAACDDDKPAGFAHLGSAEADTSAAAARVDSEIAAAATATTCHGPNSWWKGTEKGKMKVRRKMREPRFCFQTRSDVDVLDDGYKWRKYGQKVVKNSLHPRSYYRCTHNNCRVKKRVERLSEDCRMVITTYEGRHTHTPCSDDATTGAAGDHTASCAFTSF

The assay addresses OsWRKY34 (Oryza sativa, UniProt Q0JBA9 1-250). In words: protein-binding microarray (RPBM); PBS, 2% BSA, 51.3 ng/ul salmon testes DNA, 50 uM zinc acetate, 200 nM TF, 25 C, 1 h; high values mean tight binding. The conditions noted are these: protein: recombinant; tags: N-terminal polyhistidine and DsRed monomer fusion (pET32a); label: CyDye5-dUTP incorporated in the synthesized complementary strand; 3' TTTTT single-stranded linker to array surface; dsDNA, one strand shown. An outline of the steps: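 Using Ni–NTA, transcription factors fused N-terminally to polyhistidine and DsRed were purified after expression in E. coli BL21-CodonPlus. These were incubated at 200 nM with a blocked, double-stranded custom Agilent array for 1 h at 25 °C in a buffer containing 50 µM zinc acetate, and the array was washed. The binding signal is per-feature fluorescence intensity (arbitrary units) on an Axon 4000B scanner.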
Take “TTCATATTTTCACCGTTTGGGTAGAGTGGTGGTGGGGTGTCGGAGTCACCTAGTGCAG”: the binding signal was 10400 fluorescence intensity (a.u.).
Then “AGGAGGGCGGGGTCGTCGTCGTCCGGGGTGGTGGTGGCCGCGGAGTCACCTAGTGCAG”, with 17000 fluorescence intensity (a.u.); and “CTTTCTTCTGTGTGGTGGGTTTTAGCCGGTTTCTCGCAATCGGAGTCACCTAGTGCAG”, with 18400 fluorescence intensity (a.u.).
Then “CCTCTTCTCCTTCGGTGTGTTCGTCGATGTGCTTTGCTGACGGAGTCACCTAGTGCAG”, with 8580 fluorescence intensity (a.u.); and “CGGCTAGGGTTTGTTTTTCTTTTCTTTTTTTCCTTTTCTTCGGAGTCACCTAGTGCAG”, with 14300 fluorescence intensity (a.u.).
Then “TGTGTGCCTGTTGTCTCATTTGATCTGCCATTTCAGCGCACGGAGTCACCTAGTGCAG”, with 10700 fluorescence intensity (a.u.).
“CTTTTGCACTCGAGATATTTCATCAGTTCTTGCCATTTCACGGAGTCACCTAGTGCAG”: the binding signal was 16500 fluorescence intensity (a.u.).
Then “GCACCGGCGCCACCGCCCGCGCCCGCACCACCGCCCACGCCGGAGTCACCTAGTGCAG”, with 8870 fluorescence intensity (a.u.); and “TTTCTTTCCTGTTTTAGGAGGGTTTTCCACGTTAAATCTTCGGAGTCACCTAGTGCAG”, with 8290 fluorescence intensity (a.u.).
Then “GAAAACCTAGGGTTAGGTTTGGTGGGGTTGGCAGCTTTCGCGGAGTCACCTAGTGCAG”, with 16400 fluorescence intensity (a.u.).
Then “AACATAAACACACATCATTTCCTGTCCCTTGCACGCTACGCGGAGTCACCTAGTGCAG”, with 10000 fluorescence intensity (a.u.).
With “GCCATTTGTACGTTTCTATTTTCTCAGTAATCAGACCATTCGGAGTCACCTAGTGCAG”, the binding signal was 11600 fluorescence intensity (a.u.).
For “CGTCGACGACGTCTCGATCGATCGGTGGTGGTGGTGGTGGCGGAGTCACCTAGTGCAG”, the binding signal was 8540 fluorescence intensity (a.u.).
With “TCCCCTCTCTGTTGTCATCGTCTTCCTTTCCTTTCCTTTCCGGAGTCACCTAGTGCAG”, the binding signal was 8230 fluorescence intensity (a.u.).
Then “CTCTCCTCCCTATTCTTTTCCTTTCCTCTCCTTTCCTTTCCGGAGTCACCTAGTGCAG”, with 8870 fluorescence intensity (a.u.); and “AGCACCGGTGGCAGCGGCGGACCGTGGAGGGAGGGAGGGGCGGAGTCACCTAGTGCAG”, with 9770 fluorescence intensity (a.u.); and “GTACTACTCCAAATCGTGTTCCACATTTCTATTTTGCACACGGAGTCACCTAGTGCAG”, with 10200 fluorescence intensity (a.u.).
Then “TGTTTGACGCCGTTGACTTTTTTAAACATGTTTGACCATTCGGAGTCACCTAGTGCAG”, with 34200 fluorescence intensity (a.u.); and “CTTTTCATCTTCTTGACGACTTGGTTGTTTGATTCATTTACGGAGTCACCTAGTGCAG”, with 8830 fluorescence intensity (a.u.).
Turning to “TTGGGGTTGGCGGGAATTAGGGTTTCGTTGGTGGGGTTTTCGGAGTCACCTAGTGCAG”, the binding signal was 25900 fluorescence intensity (a.u.).
Then “TGGTTGGTTTGTTGGGTTCTTTTCCTTTTTTTTGTTTCTTCGGAGTCACCTAGTGCAG”, with 26700 fluorescence intensity (a.u.); and “GTCCAGTGGACCAACCGGGTCACGGTCTCACGTGCCAAAGCGGAGTCACCTAGTGCAG”, with 8710 fluorescence intensity (a.u.); and “CCCCATCCATTGCAACGGCAACATACACACACCACCACCACGGAGTCACCTAGTGCAG”, with 8350 fluorescence intensity (a.u.).
Then “CTGAGTTCTGTATTGGATCAGCTTCATGTTATCGGCATCACGGAGTCACCTAGTGCAG”, with 8450 fluorescence intensity (a.u.); and “TGCATCTCGCCTTATCCCCGCGCCGGCGCTAGGCGAATCGCGGAGTCACCTAGTGCAG”, with 8340 fluorescence intensity (a.u.).
Then “GCTGTGTGTACATATTACTAGTACTACTTAATACGTGCTTCGGAGTCACCTAGTGCAG”, with 11200 fluorescence intensity (a.u.).
For “TTGATTTCGTTGGGGTTTGCGTTGCGTGCGGAGGACGGGGCGGAGTCACCTAGTGCAG”, the binding signal was 15200 fluorescence intensity (a.u.).
Then “ACGATCAGTGTCATCACAGGGCGGCGGGGTTCCTATCCATCGGAGTCACCTAGTGCAG”, with 13200 fluorescence intensity (a.u.); and “CTCATCTCACCCGTCACTACTGCACTGCGCACCATTGCCGCGGAGTCACCTAGTGCAG”, with 8540 fluorescence intensity (a.u.).
In the case of “CTAGTGAGGGGCGGGCGGGCGGGCAAGGGGAGCGGATGGGCGGAGTCACCTAGTGCAG”, the binding signal was 19100 fluorescence intensity (a.u.).
Then “AGCAGATGGAGTATATCTTTAGCTAATTAAGCTATAGCTACGGAGTCACCTAGTGCAG”, with 23000 fluorescence intensity (a.u.); and “ATCTGTAGTCCGTTGCTCTTCTCTCTCATATTTTATCTCGCGGAGTCACCTAGTGCAG”, with 11700 fluorescence intensity (a.u.); and “CTTCTAAACATAGCTTCCACAATCGTCTCCGGGCCCTTCTCGGAGTCACCTAGTGCAG”, with 8320 fluorescence intensity (a.u.).
In the case of “CAGTGTAGGGGAGAGAGAGAGAGAGTGGGGTAGAGGGATGCGGAGTCACCTAGTGCAG”, the binding signal is 8980 fluorescence intensity (a.u.).
Then “TCCTCTCTGTCTTCTGTCTTCTCTTCTTCTTCCTCACCAACGGAGTCACCTAGTGCAG”, with 11600 fluorescence intensity (a.u.); and “GAGGAAATGCCTGGGAGGAGGAGGAGGGACTCGGGGCGGGCGGAGTCACCTAGTGCAG”, with 13300 fluorescence intensity (a.u.); and “GCCTATTTTTTCGTACGGAGTTGGCTTGTAGTAGTTGCATCGGAGTCACCTAGTGCAG”, with 8950 fluorescence intensity (a.u.).
For “CTTCTCCCATGCGCCGCCGCAATCTCATCTCTCTGTTTTTCGGAGTCACCTAGTGCAG”, the binding signal was 9220 fluorescence intensity (a.u.).
Then “TTCCTTTTGTCCTCCATGCTCTCTGTATGTCGGTATTTTACGGAGTCACCTAGTGCAG”, with 10500 fluorescence intensity (a.u.); and “ATCCACTTATATATACACACATTTGTAATTTGTATCTATACGGAGTCACCTAGTGCAG”, with 8270 fluorescence intensity (a.u.); and “GGGAGAGGGGTGTGGGGCGGAGAGGGAGAGGGAGATGGGACGGAGTCACCTAGTGCAG”, with 9680 fluorescence intensity (a.u.).
“TGATTTTTGTCCCACGTGGCATTGACGTGGCGCTTATGTGCGGAGTCACCTAGTGCAG”: the binding signal is 8850 fluorescence intensity (a.u.).
In the case of “TACTGCAACTCTGCAAGCACATTGATCAATCGATCAATCCCGGAGTCACCTAGTGCAG”, the binding signal is 8450 fluorescence intensity (a.u.).
Then “ATTTCCCCTGAACTCTACGTTTACAGGTTATGGTTATCTCCGGAGTCACCTAGTGCAG”, with 8350 fluorescence intensity (a.u.); and “CACGCTTCGTCGTCGGATCGGGACGCCTTGCTGCCTCTGCCGGAGTCACCTAGTGCAG”, with 8170 fluorescence intensity (a.u.); and “TATATATATATATATATATATATATATATATGGTGGTGTTCGGAGTCACCTAGTGCAG”, with 20500 fluorescence intensity (a.u.).
Then “TATATATATATATATATATGTGTGTGTGTGTGTGTATGGTCGGAGTCACCTAGTGCAG”, with 9770 fluorescence intensity (a.u.); and “GCAACTGATAGACTAACTTGTCCGGTCCTGTTTTGGAATCCGGAGTCACCTAGTGCAG”, with 10200 fluorescence intensity (a.u.); and “CCCGCTTCTTCCCCGCTGCTTGAATCAGTCGTATCCTCACCGGAGTCACCTAGTGCAG”, with 11400 fluorescence intensity (a.u.).
Then “ACCCACTGATCACGAAATCCACACACTGGCCACATCCAAACGGAGTCACCTAGTGCAG”, with 8340 fluorescence intensity (a.u.); and “GTTTGACACTTTTAGTACGTGTTTGACCATTTGTTTTATTCGGAGTCACCTAGTGCAG”, with 10200 fluorescence intensity (a.u.); and “GGATTTTGACTTTTTACTTGCACTGTTTGACTATTCGTCTCGGAGTCACCTAGTGCAG”, with 18600 fluorescence intensity (a.u.).
Turning to “ACTTTTTAAAACATGTTTGACCGTTCATCTTATTTAAAAACGGAGTCACCTAGTGCAG”, the binding signal is 8690 fluorescence intensity (a.u.).
As for “GCGGCGGGGTTCCTATCCATGGTTTTTTCGGGCTTGTCCACGGAGTCACCTAGTGCAG”, the binding signal was 18900 fluorescence intensity (a.u.).
Then “GCAGCGCTCGTCTCTCTCTGTCTCTCCACTCTCTTCTCTCCGGAGTCACCTAGTGCAG”, with 10100 fluorescence intensity (a.u.).
Turning to “GGAGAGATGCCATGCCGCGCTATGTTGTTCAACTTCAAACCGGAGTCACCTAGTGCAG”, the binding signal was 8400 fluorescence intensity (a.u.).
